Assay results taken from PubChem BioAssay (NCI).
“And” between values parts separate entries of the source, which are not always exact repeats. Equal values may be shown once. This is part of a sample that, as a whole, favours compounds with a hit. Of some 79,000 tested, about 15% had one in any assay. The source holds several records for some structures; these can differ, active in one and inactive in another. The source made the active and inactive calls. Rule as the data show it: active = growth inhibition above about 70%; inactive = the rest.

Assays:
[1] = NCI Yeast Anticancer Drug Screen. Data for the rad50 strain (AID 155);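 also: 0% = growth of vehicle-only cultures of the same strain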; conditions: S. cerevisiae rad50 strain growth inhibition, stronger effect = higher value
How it was run: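 Cells are treated with compound, grown, and their growth is then scored against vehicle-only cultures of the same repair-deficient yeast strain.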

[2] = NCI Yeast Anticancer Drug Screen. Data for the mec2-1 strain (AID 157); conditions: S. cerevisiae mec2-1 strain, stronger effect = higher value
How it was run: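 Cells of the genetically defined mec2-1 yeast strain are incubated with test compound. Inhibition of growth is calculated against vehicle-treated controls.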

[3] = NCI Yeast Anticancer Drug Screen. Data for the sgs1 mgt1 strain (AID 161);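 also: 0% = growth of cultures given vehicle only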; conditions: S. cerevisiae sgs1 mgt1 strain, stronger effect = higher value
How it was run: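 Read-out: growth inhibition vs vehicle controls. Cells: mutant yeast strain deficient in DNA damage repair.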

[4] = NCI Yeast Anticancer Drug Screen. Data for the cln2 rad14 strain (AID 165);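 also: 0% = growth equal to vehicle treated cultures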; conditions: S. cerevisiae cln2 rad14 strain, stronger effect = higher value
How it was run: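 The screen exposed genetically defined yeast (cln2 rad14) to test compounds and scored growth inhibition relative to vehicle-treated controls.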

[5] = NCI Yeast Anticancer Drug Screen. Data for the bub3 strain (AID 167); conditions: S. cerevisiae bub3 mutant strain, stronger effect = higher value
How it was run: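 Part of a panel of yeast mutants defective in DNA damage repair or cell cycle regulation. Each strain is grown with compound, and inhibition is calculated relative to solvent-treated cultures.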

[6] = NCI Yeast Anticancer Drug Screen. Data for the mlh1 rad18 strain (AID 175); conditions: S. cerevisiae mlh1 rad18 strain growth inhibition, stronger effect = higher value
How it was run: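 Compound-treated yeast growth, normalised to vehicle controls. Strain bears defined DNA repair mutations.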

[7] = at 5.0 µM (retest, dose inferred, filed as 0.5)
[8] = at 50.0 µM (retest, dose inferred, filed as 5.0)

| Structure (SMILES) | growth inhibition [1, 7] | growth inhibition [1, 8] | growth inhibition ([1]; at 50.0 µM) | growth inhibition [2, 7] | growth inhibition [2, 8] | growth inhibition ([2]; at 50.0 µM) | growth inhibition [3, 7] | growth inhibition [3, 8] | growth inhibition ([3]; at 50.0 µM) | growth inhibition [4, 7] | growth inhibition [4, 8] | growth inhibition ([4]; at 50.0 µM) | growth inhibition [5, 7] | growth inhibition [5, 8] | growth inhibition ([5]; at 50.0 µM) | growth inhibition [6, 7] | growth inhibition [6, 8] | growth inhibition ([6]; at 50.0 µM) |
| --- | --- | --- | --- | --- | --- | --- | --- | --- | --- | --- | --- | --- | --- | --- | --- | --- | --- | --- |
| O=C(O)c1ccc(Nc2cnc3ccc(C(F)(F)F)cc3n2)cc1 | 18% (inactive) | 16% (inactive) | 60.9% (inactive) | 4% (inactive) | 12% (inactive) | 41.2% (inactive) | 10% (inactive) | 13% (inactive) | 18.2% (inactive) | 5% (inactive) | 12% (inactive) | -0.05% (inactive) | 5% (inactive) | 12% (inactive) | 4.9% (inactive) | 16% (inactive) | 16% (inactive) | 6.7% (inactive) |
| O=C1c2cccc(NCCCNCCO)c2C(=O)c2cccc(NCCCNCCO)c21 | 33% (inactive) | 47% (inactive) | 43.2% (inactive) and 9.05% (inactive) | -8% (inactive) | 2% (inactive) | 23.6% (inactive) and 5.3% (inactive) | 26% (inactive) | 39% (inactive) | 12.7% (inactive) and 88.5% (active) | 30% (inactive) | 39% (inactive) | 9% (inactive) and 48.1% (inactive) | 13% (inactive) | 39% (inactive) | -8.35% (inactive) and 63.1% (inactive) | 15% (inactive) | 42% (inactive) | 81.5% (active) and 83.4% (active) |
| OCC1OC(Sc2ncc[nH]2)C(O)C(O)C1O (stereo unspecified) | -12% (inactive) | 4% (inactive) | 5.1% (inactive) and 4.95% (inactive) | -1% (inactive) | -10% (inactive) | -7.25% (inactive) and -9.95% (inactive) | -30% (inactive) | -11% (inactive) | -4.55% (inactive) and -7.65% (inactive) | 11% (inactive) | 3% (inactive) | 4.15% (inactive) and 44.2% (inactive) | 0% (inactive) | 0% (inactive) | -1.3% (inactive) and -3.2% (inactive) | -18% (inactive) | -14% (inactive) | -17.8% (inactive) and -16.8% (inactive) |
| N#Cc1c(-c2ccccc2)cc(-c2ccccc2)n(C2OC(CO)C(O)C(O)C2O)c1=S (stereo unspecified) | -4% (inactive) and 0% (inactive) | 4% (inactive) and -12% (inactive) | 93% (active) and 32.5% (inactive) | -7% (inactive) and -4% (inactive) | -19% (inactive) and -15% (inactive) | 40.9% (inactive) and -23.4% (inactive) | -14% (inactive) and 4% (inactive) | 10% (inactive) and 8% (inactive) | 4% (inactive) and -26.1% (inactive) | 10% (inactive) and -1% (inactive) | 22% (inactive) and 18% (inactive) | -35% (inactive) and -38.9% (inactive) | -1% (inactive) and 10% (inactive) | 11% (inactive) and 4% (inactive) | 53.6% (inactive) and -49.4% (inactive) | 9% (inactive) and 1% (inactive) | 8% (inactive) and -7% (inactive) | 60.5% (inactive) and 1% (inactive) |
| N=C1N(c2ccccc2)C(=S)C(=Nc2ccccc2)N1c1ccccc1 | 16% (inactive) | 99% (active) | 88.5% (active) | -4% (inactive) | 99% (active) | 90.8% (active) | 8% (inactive) | 99% (active) | 84% (active) | 9% (inactive) | 99% (active) | 82% (active) | -33% (inactive) | 99% (active) | 84.2% (active) | -6% (inactive) | 99% (active) | 87.2% (active) |
| CC(C)=CCC(O)C1=CC(=O)c2c(O)ccc(O)c2C1=O (stereo unspecified) | 44% (inactive) | 59% (inactive) | 9.15% (inactive) and 87.9% (active) and 4.05% (inactive) | 46% (inactive) | 66% (inactive) | 15.9% (inactive) and 90.7% (active) and 54.8% (inactive) | 43% (inactive) | 92% (active) | 12.4% (inactive) and 91.5% (active) and 30.6% (inactive) | 59% (inactive) | 94% (active) | 16.1% (inactive) and 89.1% (active) and 33.1% (inactive) | 62% (inactive) | 87% (active) | 22.6% (inactive) and 88% (active) and 36.5% (inactive) | 43% (inactive) | 60% (inactive) | 26.6% (inactive) and 85.2% (active) and 9.65% (inactive) |
| COc1ccc2nc3cc(Cl)ccc3c(NCCCNCc3cc(OC)c(OC)c(OC)c3)c2c1 | 18% (inactive) | 92% (active) | 98.2% (active) | -3% (inactive) | 62% (inactive) | 98.3% (active) | 6% (inactive) | 87% (active) | 98.3% (active) | 21% (inactive) | 83% (active) | 98.8% (active) | 22% (inactive) | 82% (active) | 98.8% (active) | 3% (inactive) | 92% (active) | 98% (active) |
